C diff HTS – C. difficile growth inhibitors, primary screen, HTS. 86,000 compounds, 0.25% hits. AID 1259249, 2017. Clostridium difficile clinical isolate growth, OD600, 24 h; stronger effect = lower value. growth activity, negative = inhibition, % at 16 µg/mL (by protocol);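 active = mean growth activity at or below -80% and every replicate also at or below -80%; inconclusive = mean at or below -80% but some replicate above -80%; inactive = mean growth activity above -80%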;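 also: 0% = DMSO wells and -100% = levofloxacin 16 µg/mL wells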
T cruzi growth-1 – T. cruzi intracellular proliferation inhibitors, primary screen, cell-based, beta-gal Tulahuen parasites, NIH3T3 host, luminescence. T. cruzi beta-gal in NIH3T3, GalScreen luminescence, 90 h. inhibition, % at 8.34 µM. 77,000 compounds, 5.9% hits;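 active = mean inhibition above about 93%, with at least 55% of replicates each passing it, limit read from the data, passing the limit was not always enough; inconclusive = only one of those two conditions holds; inactive = neither condition holds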
T cruzi growth-2 – T. cruzi intracellular proliferation inhibitors, confirmation, cell-based, NIH3T3 host, beta-gal parasite, luminescence, cherry-pick; shares compounds with T cruzi growth-1; inhibition, % at 8.35 µM; 5,600 compounds, 72% hits; AID 651739, 2012; T. cruzi beta-gal in NIH3T3, GalScreen luminescence, 90 h;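 active = mean replicate inhibition above about 95% and at least 55% of replicates individually reaching it, limit read from the data; inconclusive = only one of the two criteria is met; inactive = neither criterion is met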
T cruzi growth-3 – inhibitors of intracellular T. cruzi replication, confirmation, NIH3T3 host cells, beta-gal parasites, cherry-pick, set 2. 5,600 compounds, 21% hits. shares compounds with T cruzi growth-1. T. cruzi beta-gal in NIH3T3, GalScreen luminescence, 90 h. AID 651740, 2012. inhibition, % at 2.09 µM;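 active = mean inhibition above about 95%, with at least 55% of replicates also reaching it, limit read from the data; inconclusive = meets just one of the two conditions; inactive = meets neither condition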;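 also: plate controls were neutral control median for no effect and positive control median for full effect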
NIH3T3 tox – cytotoxicity in mouse NIH/3T3 fibroblasts, confirmation, cytotoxicity control for T. cruzi proliferation inhibitor project, cell-based, cherry-pick, single point. shares compounds with T cruzi growth-1. NIH/3T3 viability, CellTiter-Glo ATP luminescence, 90 h. cytotoxicity (signal decrease), % at 8.35 µM. 5,600 compounds, 14% hits. AID 651742, 2012;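 active = mean signal decrease across replicates above about 35% based on untreated-well scatter, with enough replicates individually passing, limit read from the data; inconclusive = no rule stated though some were filed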;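 also: 0% = median of neutral control wells and 100% = median of positive control wells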
3T3 cytotox 2 – NIH/3T3 fibroblast cytotoxicity, confirmation, cytotoxicity control, cell-based, cherry-pick, single point, set 2. shares compounds with T cruzi growth-1. NIH/3T3 viability, CellTiter-Glo ATP luminescence, 90 h. inhibition, % at 24.9 µM. 5,600 compounds, 56% hits;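 active = mean loss of cell viability signal at or above a set limit, and enough replicates individually reaching it; inconclusive = meets only the mean limit or only the replicate share; inactive = meets neither condition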;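 also: 0% = median of neutral control wells and 100% = median of positive control wells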
* marks the source's active call; other numbers are inactive results; ? = inconclusive; / = no result given; ! = not confirmed by another sample. Shown is part of a subset that was picked to be rich in hits.

SMILES	C diff HTS	T cruzi growth-1	T cruzi growth-2	T cruzi growth-3	NIH3T3 tox	3T3 cytotox 2
C/C=C/c1ccc([C@@H]2[C@H](CO)N3CCCCN(S(=O)(=O)c4cccc(C)c4)C[C@@H]23)cc1	-1	76	/	/	/	/
COc1ccccc1-c1ccc([C@H]2[C@@H](CO)N(C(=O)C3CCCCC3)[C@H]2C#N)cc1	3	74	/	/	/	/
COc1ccccc1CN1CC[C@@H]2[C@@H](CO)Nc3ccc(-c4cccc(F)c4)cc3[C@@H]21	-6	49	/	/	/	/
CCc1cnc(N2[C@H](CO)[C@@H](c3ccc(C4=CCCC4)cc3)[C@@H]2C#N)s1	16	83	/	/	/	/
C[C@@H]1CN([C@H](C)CO)C(=O)c2cc(NC(=O)NC3CCCCC3)ccc2O[C@@H](C)CCCCO[C@H]1CN(C)C(=O)Nc1ccc2c(c1)OCO2	-7	23	/	/	/	/
COc1ccccc1CNC(=O)C[C@H]1C[C@@H]2c3cc(NC(=O)NC4CCCC4)ccc3O[C@@H]2[C@@H](CO)O1	4	109*	29	23	-2	-2
Cc1noc(C)c1S(=O)(=O)Nc1ccc2c(c1)C(=O)N([C@@H](C)CO)C[C@@H](C)[C@@H](CN(C)Cc1ccc(C(F)(F)F)cc1)OCCCC[C@H](C)O2	/	103*	89	110*	0	60*
Cc1cccc(-c2ccc([C@H]3[C@H](CO)N4CCCCN(C(=O)c5ccncc5)C[C@@H]34)cc2)c1	-3	68	/	/	/	/
COc1ccc(NC(=O)Nc2ccc3c(c2)C(=O)N([C@@H](C)CO)C[C@@H](C)[C@H](CN(C)C(=O)C2CCCCC2)OCCCC[C@H](C)O3)cc1	-6	65	/	/	/	/
O=C(C[C@@H]1C[C@@H]2c3cc(NC(=O)NC4CCCCC4)ccc3O[C@@H]2[C@H](CO)O1)NCc1ccncc1	/	9	/	/	/	/
N#C[C@@H]1[C@H](c2ccccc2-c2ccc(F)cc2)[C@@H](CO)N1C(=O)Cc1ccccc1	79	/	/	/	/	/
C[C@H]1CN([C@@H](C)CO)C(=O)c2cc(C#CC3CCCC3)cnc2O[C@@H]1CN(C)S(=O)(=O)c1cccc(F)c1	-2	120*	105*	48	11	83*
Cc1ccc(S(=O)(=O)Nc2ccc3c(c2)CC(=O)N([C@@H](C)CO)C[C@H](C)[C@@H](CN(C)S(=O)(=O)c2c(C)noc2C)O3)cc1	0	10	/	/	/	/
CO[C@@H]1CN(C)C(=O)c2cc(NC(C)=O)ccc2OC[C@@H](C)N(Cc2ccccc2F)C[C@@H]1C	/	-23	/	/	/	/
Cc1noc(C)c1NC(=O)N(C)C[C@@H]1Oc2ccc(NC(=O)Cc3ccccc3)cc2C(=O)N([C@@H](C)CO)C[C@H]1C	1	70	/	/	/	/
C[C@@H]1CN([C@H](C)CO)C(=O)c2cc(NC(=O)Nc3cccc4ccccc34)ccc2O[C@H]1CN(C)Cc1ccc(Oc2ccccc2)cc1	7	112*	107*	94	27	16
Cc1ccc(S(=O)(=O)N(C)C[C@@H]2OCCCC[C@@H](C)Oc3ccc(NC(=O)C4CCCCC4)cc3C(=O)N([C@@H](C)CO)C[C@H]2C)cc1	/	81	/	/	/	/
C[C@@H]1CN([C@@H](C)CO)C(=O)c2cc(N(C)C)ccc2O[C@@H](C)CCCCO[C@@H]1CN(C)S(=O)(=O)c1cccs1	2	106*!	20	14	-18	-18
C[C@@H]1CN([C@@H](C)CO)S(=O)(=O)c2ccc(-c3ccccc3)cc2O[C@@H]1CN(C)Cc1ccncc1	/	31	/	/	/	/
COc1ccc(NC(=O)Nc2ccc3c(c2)C(=O)N([C@@H](C)CO)C[C@H](C)[C@@H](CN(C)S(=O)(=O)c2ccc(Cl)cc2)OCCCC[C@H](C)O3)cc1	-2	113*	105*	96*	-9	15
COc1ccc2c3c([nH]c2c1)[C@H](CO)N(C(=O)c1ccncc1)CC31CN(C(=O)NC(C)C)C1	-3	/	/	/	/	/
COc1ccccc1NC(=O)N[C@@H]1CC[C@@H](CCn2cc(-c3ccccc3OC)nn2)O[C@H]1CO	-13	0	/	/	/	/
CC(=O)N(C)C[C@H]1Oc2cc(-c3ccc(F)cc3)ccc2S(=O)(=O)N([C@@H](C)CO)C[C@H]1C	-1	6	/	/	/	/
N#C[C@@H]1[C@H](c2ccc(C3=CCCCC3)cc2)[C@H](CO)N1C(=O)Nc1ccccc1F	-5	102*	110*	59	-5	15
COc1ccc(S(=O)(=O)Nc2ccc3c(c2)CC(=O)N([C@@H](C)CO)C[C@H](C)[C@@H](CN(C)S(=O)(=O)c2c(C)noc2C)O3)cc1	-1	18	/	/	/	/
SMILES	C diff HTS	T cruzi growth-1	T cruzi growth-2	T cruzi growth-3	NIH3T3 tox	3T3 cytotox 2
C[C@@H]1CN([C@@H](C)CO)S(=O)(=O)c2ccc(C#C[C@@H](C)O)cc2O[C@@H]1CN(C)C(=O)c1ccncc1	24	-6	/	/	/	/
C[C@H](O)C#Cc1cnc2c(c1)C(=O)N([C@H](C)CO)C[C@H](C)[C@H](CN(C)Cc1ccccn1)O2	2	-8	/	/	/	/
C[C@H]1CN([C@@H](C)CO)S(=O)(=O)c2ccc(/C=C/c3ccccc3)cc2O[C@@H]1CN(C)C(=O)c1ccc2c(c1)OCO2	2	118*	104*	61	30	38*
CC=Cc1ccc2n(c1=O)C[C@H]1[C@H](CO)[C@@H](C(=O)NCCC)[C@@H]2N1CC1CCOCC1 (mixture of isomers)	-3	-12	/	/	/	/
CC(C)NC(=O)N(C)C[C@H]1OCCCC[C@H](C)Oc2ccc(NC(=O)Nc3ccc(C(F)(F)F)cc3)cc2C(=O)N([C@@H](C)CO)C[C@H]1C	9	49	/	/	/	/
COc1ccccc1-c1ccc([C@@H]2[C@@H](C#N)N(C(=O)C3CCCC3)[C@@H]2CO)cc1	-2	/	/	/	/	/
C[C@H](CO)N1C[C@H](C)[C@H](CN(C)S(=O)(=O)c2ccc(Cl)cc2)OCCCC[C@H](C)Oc2ccc(NS(=O)(=O)c3ccccc3)cc2C1=O	-7	?	99*	87	-4	-15
Cn1cnc(CCNC(=O)C[C@H]2CC[C@H]3[C@@H](COC[C@H](O)CN3C(=O)Nc3ccc(Cl)cc3)O2)c1	/	44	/	/	/	/
C/C=C/c1ccc([C@H]2[C@@H](CO)N(C(=O)Nc3ccccc3F)[C@H]2C#N)cc1	-2	105*	87	56	10	48*
CC(C)NC(=O)N(C)C[C@H]1OCc2ccccc2-c2c(n(C)c3ccccc23)C(=O)N([C@@H](C)CO)C[C@H]1C	/	-27	/	/	/	/
C[C@@H]1CN([C@@H](C)CO)C(=O)Cc2cc(NC(=O)CCN3CCOCC3)ccc2O[C@@H]1CN(C)CC1CCCCC1	-7	13	/	/	/	/

From PubChem
